This excerpt belongs to a sample that is enriched for hits.
KDM5B inh – blocks human KDM5B histone demethylase activity; KDM5B demethylase, FDH-coupled NADH fluorescence (FDH is formaldehyde dehydrogenase); Potency, µM (top dose mostly 57.7 µM), actives largely listed as inhibitors; 2.6% of 220,000 active; active = well fitted inhibition curve with a large enough effect; also: 0% is about no effect; nearly all actives have a fitted effect of over 70% in size
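Inhibition is measured as reduced NADH fluorescence generation from FDH coupling to formaldehyde release. Truncated KDM5BΔAP at 200 nM final acts on H3K4me3 peptide (12.5 µM in substrate mix) in pH 7.5 HEPES buffer with Tween-20, 30 min, room temperature.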
Starred values were filed as active, the others as inactive; i = inactive. Potency is read from the fitted curve at half-maximal effect.

SMILES	KDM5B inh
CCC12CN(CC#N)CC(C)(CN(CC#N)C1)C2=O	i
COc1ccc([C@H]2CN(C(=O)c3nc(N)nc4c3CCCC4)C[C@@H]2N)cc1	22.4µM*
CCOc1cc(C=O)ccc1OCc1cccc2ccccc12	i
COc1ccc(C(=O)N[C@@H]2CN(c3ncccn3)C[C@H]2CN(C)C)cc1OC	28.2µM*
CC(C)(C)c1csc(NC(=O)C2CCN(c3ccc(C#N)cn3)CC2)n1	i
Cc1ccsc1CNCCN(C)C	i
Cc1nc2c(c(-c3ccc(Cl)cc3)n1)CCN(C(=O)Cc1cccc(Cl)c1)CC2	i
Cc1cc(C(=O)COc2ccccc2C#N)c(C)n1CCC(C)C	i
COC(=O)COc1ccc(C(=O)N[C@@H]2CN(C(=O)Nc3ccc(F)cc3)CCC[C@H]2O)cc1	i
Cc1cc(C(=O)N[C@H]2CCOC[C@H]2C2CCOCC2)cc(C)n1	i
COc1ccc2c(c1)OCC(CNC(=O)c1csc(C(C)=O)c1)C2 (centres undefined)	i
Cc1cc(C(F)(F)F)nc(SC(C(=O)O)c2ccccc2)n1 (centres undefined)	i
N#Cc1ccc(C(=O)N2CCCC2c2nc(CCOCC3CC3)no2)cc1 (centres undefined)	i
COC(=O)CNC(=O)C1CCc2nnc(-c3ccc(Cl)cc3Cl)n21 (centres undefined)	i
O=C(c1nnc(COc2cccc(N3CCOCC3)c2)n1Cc1ccccc1)N1CCC[C@@H]1c1ccc(Br)cc1	i
COC(=O)CNC(=O)C(C)(C)c1ccccc1	i
CSCC[C@H](NC(=O)[C@H](C)n1nnc2ccccc2c1=O)C(=O)O	i
COCCNC(=O)[C@H]1C[C@H](Oc2ccccc2)CN1C(=O)c1ccccc1OC	i
Cc1ccc(NC(=O)N2CCCCC2c2nc(CCOCC3CC3)no2)cc1C (centres undefined)	i
O=C(c1nc2ncccn2n1)N1CCCn2cc(-c3ccccc3)nc21	i
COc1ccc(Cl)cc1NC(=O)Cn1c(-c2ccc(F)cc2)nc(C)c(CCO)c1=O	i
Cc1nnc(-c2cc(-c3ccsc3)ccn2)n1C(C)C	i
CCn1c(CO)nnc1C1CC(NC(=O)Cc2c[nH]c3ccccc23)C1 (centres undefined)	i
Cc1ccc(NC(=O)Cn2c(N3CCCCC3)nc(C)c(C)c2=O)c(Cl)c1	i
Cc1ccc(C)c(C(=O)N[C@@H]2CN(c3ncccn3)C[C@H]2CN(C)C)c1	22.4µM*
SMILES	KDM5B inh
CCn1nc(C(=O)OC(C)C(N)=O)c2ccccc2c1=O (centres undefined)	i
O=C(Cc1c[nH]c2ncc(-c3ccccc3)cc12)NCCc1ccccc1	i
OCC1(CCOc2ccccc2)CCN(c2nnnn2-c2ccccc2)CC1	i
O=C(c1cn[nH]c1)N1CCC(c2nc(CCOCC3CC3)no2)C1 (centres undefined)	i
Cc1ccccc1C(=O)NC1CCN(c2nc3ncccc3o2)CC1	31.6µM*
O=C(N1CCCCC1)N1CCN(C2CCNCC2)C(=O)C1	89.1µM*
C=CCNC(=O)c1cccn2nccc12	31.6µM*
O=C(NCc1csc(-c2cnccn2)n1)C1NCCc2[nH]cnc21 (centres undefined)	25.1µM*
Cc1noc(C)c1-c1cc2cc(C(C)C)oc2c(N2CCN(C)CC2)n1	i
C/C(=N/Nc1ccc(S(N)(=O)=O)cc1[N+](=O)[O-])c1ccccc1F	i
Cn1c(Cn2cccn2)nnc1C1CC(Nc2ncnc3ccsc23)C1 (centres undefined)	i
CSCC(=O)N[C@H]1CCN2C(=O)c3cc(-c4cccs4)ccc3NC(=O)[C@H]12	35.5µM*
CCOC(=O)c1ccc(NC(=O)NCc2nc(-c3ccccc3)oc2C)cc1	i
COc1ccc(-c2cc(N3CCN(C(=O)Cc4cccc(C)c4)CC3)n[nH]2)cc1	i
CCN(CC)C(=O)CC[C@H]1CNC(=O)[C@H]2NCC[C@H]2N1C	i
O=C(c1cc(-c2ccccc2)on1)N1CCOCC1	i
COc1cccc2cc(C(=O)NCCc3c(C)[nH]c4ccc(C)cc34)c(=O)oc12	i
O=C(NCc1ccccc1)NCC1CCCN(Cc2ccccn2)C1 (centres undefined)	i
CCc1nc2ccc(C(=O)NCc3cccs3)cc2nc1CC	i
O=C(NCc1ccc(Cl)nc1)c1cn2c(n1)CN(C(=O)c1ccccc1F)CC2	i
CC(C)(C)C(=O)NCC(O)COc1ccc(C(F)(F)F)cc1 (centres undefined)	i
CC(C)OCCCNc1nc2c(S(=O)(=O)c3ccc(C(C)C)cc3)nnn2c2ccccc12	i
CS(=O)(=O)N[C@H]1C[C@H]2C(=O)Nc3cc(Cl)ccc3C(=O)N2C1	i
CC(=O)N1CCC(N2C[C@H](O)C[C@H]2c2nc(-c3cnccn3)no2)CC1	i
CCN1CCN(CCNC(=O)c2cn3ccnc(-c4ccc(OC)cc4)c3n2)CC1	28.2µM*
SMILES	KDM5B inh
COc1ccccc1-c1[nH]nc2ncc(C(=O)N3CCC(c4ccccc4)CC3)nc12	i
Cc1noc([C@@H]2C[C@H](NC(=O)Nc3ccccc3)CN2C)n1	i
CCn1ccc(C(=O)N2CCc3c(nc(-c4ccc(OC)cc4)[nH]c3=O)C2)n1	i
Cc1ccc(C(=O)Nc2ccc(-c3nc4ccccc4o3)cc2)cc1	i
CCn1ncc(N2CCC(NC(=O)Cc3cccc(F)c3)CC2)cc1=O	i
COCCNC(=O)c1ccc(OC2CCN(Cc3ccc(C)s3)CC2)c(Cl)c1	i
COc1ccc(CC(=O)N2CC[C@@H](CC(=O)O)[C@@H](CCN3CCC[C@H]3C(N)=O)C2)cc1	i
C[S+](=O)([O-])N1CCn2cc(C(=O)NCc3ccc(Cl)nc3)nc2C1	i
CCc1ccc(NC(=O)Cc2cn(C)c3ccccc23)cc1	i
CN(C)C[C@@H]1CN(c2ncccn2)C[C@H]1NC(=O)Cc1cccc(F)c1	25.1µM*
CC(C)c1nnnn1[C@H]1CO[C@H]2[C@@H]1OC[C@H]2OC(=O)Nc1cccc(C#N)c1	i
CCSc1nc2c(c(=O)n(C)c(=O)n2C)n1CCCc1ccccc1	i
O=C(NCc1ccc(Cl)cc1)c1ccc2ccnn2c1	35.5µM*
O=C(Nc1cccnc1)c1ccc(F)c(S(=O)(=O)N2CCOCC2)c1	i
Cc1ccc2c(c1)c(C(=O)N[C@H](c1cnn(C)c1)C1CC(O)C1)nn2C (some centres undefined)	28.2µM*
O=C(CC1CCCCC1)NC(Cc1ccccc1)C(=O)N1CCN(c2ccccn2)CC1 (centres undefined)	22.4µM*
N#Cc1ccc(C(=O)NCc2coc(-c3cccs3)n2)cc1	i
CCc1ccc(C2C(C(=O)OC(C)C)=C(C)N=C3SCCC(=O)N32)cc1 (centres undefined)	i
O=C(c1ccc(O)cc1)C1CCN(C(=O)c2cccc(C(F)(F)F)c2)CC1	i
COc1cccc(S(=O)(=O)N2CCC(Oc3ccc(C(N)=O)cn3)CC2)c1	i

High-throughput results from PubChem.
